# High-throughput results (PubChem)
# tim10-1 inh – growth inhibitors of tim10-1 mutant yeast, primary screen, luminescence, uHTS. S. cerevisiae tim10-1 ts strain growth, BacTiter-Glo, 24 h. inhibition, % at 20 µM. hit rate 2.2% among 330,000. AID 463190, 2010;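 active means inhibition of at least 40%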;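 further: mutant grown at 25 °C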
# tim23-1 inh – growth inhibitors of tim23-1 mutant yeast, primary screen, luminescence, uHTS; S. cerevisiae tim23-1 growth, BacTiter-Glo luminescence, 24 h; inhibition, % at 20 µM; hit rate 1.3% among 330,000; AID 463212, 2010;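 active means growth inhibition of the mutant yeast at or above 50%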;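 further: temperature-sensitive mutant grown at 25 °C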
# Mdm2 MdmX PPI – inhibitors of human Mdm2-MdmX association, primary screen, cell-based, luminescence, split luciferase, SaOS-2, uHTS; SaOS-2 split-luciferase Mdm2/MdmX complementation; inhibition, % at 8 µM; hit rate 3% among 330,000; AID 485346, 2010;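 active means inhibition of at least 50% at 8 µM in the primary screen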
# MPTP inh – mitochondrial permeability transition pore inhibitors, primary screen, biochemical, isolated mouse mitochondria, absorbance; Ca2+ swelling absorbance, 30 min; inhibition, % at 10 µM; hit rate 1.4% among 360,000; AID 602449, 2012;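 active means inhibition of 50% or more, scaled per plate between neutral and stimulator controls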
# TIM10 inh – growth inhibitors of isogenic TIM10 control yeast, primary screen, counter-screen for tim10-1 yeast inhibitor project, luminescence, uHTS | S. cerevisiae TIM10 strain growth, BacTiter-Glo luminescence, 24 h | inhibition, % at 10 µM | hit rate 1.4% among 330,000 | AID 463195, 2010;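 active means inhibition of 40% or more at the single tested concentration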;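 further: wild-type TIM10 isogenic control strain grown at permissive 25 °C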
# tim10-1 confirm – growth inhibitors of tim10-1 mutant yeast, confirmation, single concentration, luminescence, S. cerevisiae | shares compounds with tim10-1 inh | inhibition, % at 20 µM | hit rate 56% among 7,400 | S. cerevisiae tim10-1 ts strain growth, BacTiter-Glo, 24 h | AID 463213, 2010;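 active means inhibition of yeast growth at or above a set limit in either of two repeat tests at 20 µM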;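 further: tim10-1 mutant grown at permissive 25 °C to find synthetic lethal compounds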
# Numbers stand for hits; 0 = inactive; - = not tested or not shown. Only some compounds are listed: those with a hit (about 6.3% of all), similar ones and a draw of the others.
SMILES,tim10-1 inh,tim23-1 inh,Mdm2 MdmX PPI,MPTP inh,TIM10 inh,tim10-1 confirm
CCOC(=O)c1c(NC(=O)/C=C/c2ccc(C)o2)sc(C)c1C,45.8,0,0,0,0,0
O=C(NCc1ccccc1)c1cc(C2CCCN(S(=O)(=O)c3ccccc3)C2)on1 (stereo unspecified),-,-,-,0,-,-
CCOC(=O)n1c(=O)n(Cc2ccc(OC)cc2)c2ccccc21,49.6,0,0,0,0,46.4
COc1ccc(-c2cc(C(F)F)n3ncc(C(=O)N4CCCCC4)c3n2)cc1,0,0,0,0,0,-
COc1ccc2[nH]c(=O)c(CN(C3CCCCC3)C(c3nnnn3Cc3ccco3)C(C)C)cc2c1 (stereo unspecified),41,0,0,0,0,0
COc1cc(OC)c(C(=O)c2ccccc2[N+](=O)[O-])c(OC)c1,-,-,-,0,-,-
Cn1ncc(Cl)c1C(=O)Nc1cccc(Cl)c1,47.3,0,0,0,0,0
CCOc1cc(/C=C2\C(=O)N(c3nc(-c4ccc(Br)cc4)cs3)N=C2c2ccccc2)ccc1O,47.4,0,0,0,0,0
O=S(=O)(CCN1CCN(C(c2ccccc2)c2ccccc2)CC1)C(F)(F)F,41,0,0,0,0,33
O=C(Nc1ccc(Cl)cn1)C1CCN(c2ncnc3c2nc2n3CCCCC2)CC1,49.7,0,0,0,0,0
Cc1ccc(C(O)c2ncc(-c3cccc4ccccc34)[nH]2)cc1F (stereo unspecified),-,-,-,0,-,-
O=C(Nc1ccc(F)cc1)C(c1cc2ccccc2o1)N1CCN(c2ccncc2)CC1 (stereo unspecified),-,-,-,0,-,-
O=C(O)c1ccccc1C(=O)Nc1cc(-c2ccccc2)[nH]n1,0,0,0,0,0,-
COc1cc2c(cc1OC)C(c1ccccc1[N+](=O)[O-])=NCC2,-,-,-,0,-,-
CCc1ccc(CNC(=O)c2cc3c(C)nc4ccccc4c3o2)cc1,43,0,0,0,0,0
C[C@H]1CN([C@@H](C)CO)C(=O)c2cc(-c3cccc(C#N)c3)cnc2O[C@H]1CN(C)C(=O)c1ccccn1,-,-,-,0,-,-
CC[C@]12c3[nH]c4ccc(OC)cc4c3CCN1C(=O)C(CC(=O)NCC13CC4CC(CC(C4)C1)C3)C[C@@H]2C(=O)N1CCN(C(=O)C2CC2)CC1 (stereo partly specified),0,0,0,0,0,-
CC(C)c1ccc(S(=O)(=O)N2CCN(CC(=O)c3ccc(O)c(O)c3)CC2)cc1,50,0,0,0,0,0
Cc1scc(C(=O)N/N=C/c2ccc([N+](=O)[O-])o2)c1C,46.2,0,0,0,0,0
CCN(CC)C(=O)c1sc2nc(-c3cccs3)cc(-c3ccc(Cl)cc3)c2c1N,58,0,0,0,0,38
Cc1cccc(NS(=O)(=O)c2ccc(C)c(C(=O)NC3CCN(Cc4ccccc4)CC3)c2)c1,-,-,-,0,-,-
CC(=O)CC1N(S(=O)(=O)c2ccc(C)cc2)c2ccccc2N1S(=O)(=O)c1ccc(C)cc1,-,-,-,0,-,-
CS(=O)(=O)N1Cc2cc(C(=O)NCC3CC3)nc(-c3cccc(-c4cccnc4)c3)c2[C@H]1CCO,-,-,-,0,-,-
CC(=C/c1ccccc1)/C=N/N1CCN(Cc2ccc(C)cc2)CC1,0,0,0,0,0,-
Cn1c(=O)c(/C=C/c2ccccc2)nc2ccccc21,0,0,0,0,0,-
SMILES,tim10-1 inh,tim23-1 inh,Mdm2 MdmX PPI,MPTP inh,TIM10 inh,tim10-1 confirm
O=c1[nH][nH]c(-c2ccccc2O)c1C(C[N+](=O)[O-])c1ccccc1 (stereo unspecified),45,0,0,0,0,0
Cc1cccc(-c2cnc(C(O)Cc3ccccc3)[nH]2)c1 (stereo unspecified),-,-,-,0,-,-
COc1ccc(-c2cn3cc(C(=O)NN)ccc3n2)cc1,0,0,0,0,0,-
Cc1ccc(S(=O)(=O)/C(C#N)=C/c2c[nH]c3ccccc23)cc1,49,0,0,0,0,0
COC(=O)C1=C(C)NC(=O)/C1=C\c1ccc2c(c1)OCO2,42.4,0,0,0,0,0
O=C(c1nc2ccc(Cl)cn2c1CN1CCC[C@H]1CO)N1CCc2ccccc2C1,-,-,-,0,-,-
COc1ccccc1C/C(N)=N/OC(=O)COc1ccccc1C,40.8,0,0,0,0,40.4
O=S(=O)(/N=C(/Sc1ccccc1)c1ccccc1)c1ccccc1,51.5,0,0,0,0,43.0
O=C(NCc1cccnc1)/C(=C\c1ccc(-c2cccc(Cl)c2)o1)S(=O)(=O)c1ccccc1,-,-,-,0,-,-
OC(COc1ccc2cc(Br)ccc2c1)CN1CCN(c2ccccn2)CC1 (stereo unspecified),41,0,0,0,0,0
COC(=O)C[C@@H]1CC[C@@H](NS(=O)(=O)c2ccccc2OC)[C@@H](CO)O1,-,-,-,0,-,-
O=C1C(O)=C(O)C(=O)c2ccccc21,0,0,0,0,0,-
O=C(Nc1ccc(Oc2ccccc2)nc1)[C@H]1O[C@@H](n2ccc(=O)[nH]c2=O)[C@H](O)[C@@H]1O,-,-,-,0,-,-
c1ccc(-c2noc(CN3CCN(C(c4ccccc4)c4ccccc4)CC3)n2)cc1,45,0,0,0,0,0
Cc1ccc(-n2nc(C)c(C(=O)Nc3cccc(C(=O)NC4CC4)c3)n2)c(C)c1,44,0,0,0,0,0
COc1cc(Cl)c(C)cc1NC(=S)NN,40.6,0,0,0,0,0
COC(=O)c1ccc(COC(=O)C2CCN(S(=O)(=O)c3c(C)cc(C)cc3C)CC2)o1,-,-,-,0,-,-
CCN1C(=O)/C(=C/c2c(C)nn(C)c2C)SC1=S,55,0,0,0,0,44
COc1ccc(-n2ncc(N(C)n3cccc3)c(Cl)c2=O)cc1,0,0,0,0,0,-
CCc1nc2ccc(C(=O)NCCCn3ccnc3)cn2c1N(C)C(=O)c1cccc(OC)c1,-,-,-,0,-,-
COc1cc2c(cc1NC(=O)COC(=O)[C@@H](NC(=O)c1ccccc1F)C(C)C)oc1ccccc12,40.4,0,0,0,0,0
COc1ccc(Cl)cc1C(=O)NC1CC(C)(C)NC(C)(C)C1,-,-,-,0,-,-
CC1CCN(C(=S)c2cn(Cc3cccc(F)c3)c3ccccc23)CC1,40.6,0,0,0,0,0
CCOC(=O)C1(C)CCCN(C(=O)Cc2ccc3ccccc3c2)C1 (stereo unspecified),-,-,-,0,-,-
O=C1c2ccccc2S(=O)(=O)c2cc(C(=O)N3CCN(c4ccc(Cl)cn4)CC3)ccc21,43.8,0,0,0,0,42.3
COc1ccc(-c2sc3ccc(-c4ccc5c(c4)OCO5)cc3c2-c2ccc(OC)nc2)cc1,0,0,0,0,0,-
CCOC(=O)/C(C#N)=C\c1ccc(O)c(OC)c1,42.0,0,0,0,0,34.5
